Source: PubChem BioAssay
S2 tox = Viability Counterscreen for Primary qHTS for Inhibitors of ATXN expression | S2 cells (HEK-293 line with an ATXN2-luciferase reporter) viability, CellTiter-Fluor protease fluorescence, 24 h | Potency, µM (doses to about 56.7 µM), usual class: cytotoxic | 400,000 tested, 0.49% active; note: nearly all actives have a fitted effect of over 40% in size
TGFb inhibitor = qHTS for Inhibitors of TGF-b; 410,000 tested, 1.2% active; AID 588855, 2011; Potency, µM (top dose mostly 46.1 µM), hits mostly inhibitors; HepG2 CAGA-GFP TGF-b/SMAD3 reporter, GFP fluorescence, 18 h; TGF-beta stimulated, 500 pg/mL final; note: nearly all actives have a fitted effect of over 65% in size
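Per well, imaged GFP fluorescence of HEPG2 CAGA-GFP cells gives the signal; cells get compound, then TGF-beta (500 pg/mL final), 18 h at 37 degrees C; %Activity versus -TGF-beta and +DMSO controls.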
ATXN2 expr inh = Primary qHTS for Inhibitors of ATXN expression. 360,000 tested, 0.72% active. Potency, µM (series often up to 57 µM), usual class: inhibitors. HEK-293 ATXN2-luciferase reporter, luminescence, 24 h; note: nearly all actives have a fitted effect of over 55% in size
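ATXN2-luciferase reporter cells (luciferase flanked by upstream and downstream ATXN2 gene portions) were treated 24 h at 37 °C with compounds at up to 57 uM. SteadyGlo luminescence gave expression; GF-AFC fluorescence gave viability.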
IL-1B inflam inh = qHTS for Inhibitors of Inflammasome Signaling: IL-1-beta AlphaLISA Primary Screen | THP-1 LPS/ATP IL-1B secretion, AlphaLISA, 16 h; active compounds read low | activity change, % at 57.5 µM | 360,000 tested, 4.7% active; in the data active = activity change below about -50%; inconclusive = mostly about -30% to -49%
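THP-1 cells pretreated 1 hr with compounds (up to 57.5 uM final), then stimulated with LPS (250 ng/mL final) plus ATP (1.25 mM final); secreted IL-1B measured by AlphaLISA after 16 hr, decreased signal indicating inhibition.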
HepG2 viability = qHTS for Inhibitors of TGF-b: Cytotox Counterscreen | Potency, µM (top dose mostly 46.1 µM), most hits filed as cytotoxic | AID 588856, 2011 | 410,000 tested, 0.76% active | HepG2 CAGA-GFP viability, ATP luminescence, 18 h
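CellTiter-Glo luminescence gave cytotoxicity after 18 hours at 37 degrees C. The cells were HepG2 CAGA-GFP in 1% FBS DMEM, stimulated with 500 pg/mL TGF-beta after compound addition. %Activity was normalised to no-cell wells (complete cell-killing) and DMSO (no toxicity), and curves were fitted and classified.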
Each line names hits and unclear results; the compound was inactive in the other large screens; ! = a repeat was not active. Hits are enriched below; roughly 5.7% of the tested compounds scored in any of these assays. Unless noted, calls come from the whole dose curve; as a rule, active = well fitted curve in the direction sought with a large enough effect; inconclusive = small, poorly fitted or top-dose-only effect, or another doubt; inactive = no such curve, though single readings can be large; an effect the other way counts as inactive or inconclusive.

COc1ccc(S(=O)(=O)N2CCOCC2)cc1NC(=O)CN(C)Cc1c(F)cccc1Cl	TGFb inhibitor inconclusive, IL-1B inflam inh -65.7
CN(CCCC(=O)O)c1ccc(N=Nc2ccc([N+](=O)[O-])cc2)cc1	S2 tox 14µM (no result: ATXN2 expr inh)
COc1ccc(/C=C2\SC(=S)N(CCCC(=O)N3CCN(C)CC3)C2=O)cc1	S2 tox inconclusive, TGFb inhibitor inconclusive, ATXN2 expr inh inconclusive, IL-1B inflam inh -90.6
CCC(C)Sc1cccc(-c2nc3ccc(C)cn3c2NCc2ccccc2)c1 (stereo unspecified)	S2 tox inconclusive, TGFb inhibitor 10µM, ATXN2 expr inh inconclusive, IL-1B inflam inh -104!, HepG2 viability 11µM
CCc1ccc(NC(=O)N2CCOc3ccc(Cl)cc32)cc1	none (no result: S2 tox, ATXN2 expr inh, IL-1B inflam inh)
Cc1cc(C=O)cc(C)c1[N+](=O)[O-]	none (no result: S2 tox, ATXN2 expr inh, IL-1B inflam inh)
CNC(=S)N/N=C/c1cn(Cc2ccc(F)cc2)c2ccccc12	S2 tox inconclusive, TGFb inhibitor inconclusive
Cc1cc(Br)ccc1OCCCCN1CCCCC1	IL-1B inflam inh -58
COc1ccc(OC)c(C(=O)c2ccc(C(=O)c3cc(OC)ccc3OC)cc2)c1	ATXN2 expr inh inconclusive, IL-1B inflam inh -75
O=c1c(Cc2ccccc2)c(O)c2cccc3c4c(n1c23)CCCC4	S2 tox inconclusive, TGFb inhibitor 14µM
COc1ccc(CNC(=O)/C=C/c2ccccc2[N+](=O)[O-])cc1	none (no result: ATXN2 expr inh)
Cc1ccc(Cl)cc1-n1ncc2c(NCCCc3ccccc3)ncnc21	S2 tox 32µM, TGFb inhibitor inconclusive, ATXN2 expr inh inconclusive (no result: IL-1B inflam inh)
COc1ccc(S(=O)(=O)CC(=O)c2cc3cc(Br)ccc3oc2=O)cc1	TGFb inhibitor 13µM (no result: ATXN2 expr inh)
CCN(CC(O)CON=C1c2ccccc2-c2ccccc21)S(=O)(=O)c1ccc(Cl)cc1 (stereo unspecified)	ATXN2 expr inh inconclusive, IL-1B inflam inh -62 (no result: S2 tox)
O=C1CN(S(=O)(=O)c2cc(Br)ccc2Br)CCN1	none
COc1cc(NC(=O)c2ccccc2-n2cnnn2)cc(OC)c1	none
CCCOP(=O)(c1ccc(N(C)C)cc1)C(O)c1c(Cl)cccc1Cl (stereo unspecified)	none
CCOc1ccccc1Nc1cc(C)nc2ccc(C)cc12	TGFb inhibitor inconclusive, IL-1B inflam inh -96
COc1ccc(CN(CC(O)COCc2ccccc2)S(=O)(=O)c2ccccc2Br)cc1OC (stereo unspecified)	TGFb inhibitor inconclusive, ATXN2 expr inh inconclusive, IL-1B inflam inh -64
Cc1ccc(OCCNC(=O)c2ccccc2O)cc1	none
CCC(C)(C)C1CCc2[nH]nc(C(=O)NC3CCCC3)c2C1 (stereo unspecified)	IL-1B inflam inh inconclusive
N#CC(C#N)=c1ccc2c(c1)N1C3=C(CCCC3)CC3CCCCC31N=2 (stereo unspecified)	S2 tox inconclusive, ATXN2 expr inh inconclusive, IL-1B inflam inh -117
CCc1ccc(CNC(=O)C2CCCN(c3nnc(C)c4c(C)n(-c5ccc(OC)cc5)nc34)C2)cc1 (stereo unspecified)	S2 tox inconclusive, TGFb inhibitor 11.2µM, HepG2 viability 10µM (no result: IL-1B inflam inh)
CCOC(=O)C1CCN(C(=O)Cn2c(-c3cccs3)cc3cc(Cl)ccc32)CC1	TGFb inhibitor inconclusive (no result: IL-1B inflam inh)
O=C(COc1ccc(F)cc1Br)N1CCN(S(=O)(=O)/C=C/c2ccccc2)CC1	IL-1B inflam inh -50
O=C1C=C(Nc2ccc(O)cc2)C(=O)c2ccccc21	S2 tox inconclusive, TGFb inhibitor 10µM, HepG2 viability 11.2µM
Nc1ccc2oc(=O)c3ccccc3c2c1	IL-1B inflam inh -77
CC(=O)c1c(N2CCN(c3ccccc3)CC2)nc(=S)n(-c2ccccc2)c1C	IL-1B inflam inh -65.2
Cc1c(C(=O)c2ccc(F)cc2F)c2ccccn2c1CCC#N	none
